The results in this text go back to ChEMBL document CHEMBL4513216, “Probing the Open Global Health Chemical Diversity Library for Multistage-Active Starting Points for Next-Generation Antimalarials” (ACS Infect Dis, 2020).

Hit rate of the full screen: of about 69,000 compounds, about 8,600 (12%) showed an effect of 50% or more. This excerpt belongs to a sample that is enriched for strong results.

For this assay, the system named is Plasmodium berghei. Briefly: Screen against P. berghei liver stage (PbLuc), transformed with Luciferase, at 10uM. The note with it: tested at 10 uM. Format: functional, HepG2.
Regarding `O=C1CN(C(=O)c2cccc(OCc3cscn3)c2)CCN1`, the INHIBITION is recorded as 61.5%.
With `CS(=O)(=O)c1snnc1C1CCN(Cc2cccnc2)CC1` the figure was 48.6%.
For the compound `CCc1c(NCc2ccc(F)cc2)cnn1CC(C)C`, the INHIBITION is on record as 22.6%.
With `CCc1ncc(C(=O)N2CCCC2Cn2cccn2)s1` (centres undefined) the figure was 49.8%; with `Cc1ccc(CNC(=O)CN2CCN(CC(O)c3ccco3)CC2)cc1` (centres undefined), -1.58%; with `Cc1ncsc1CNc1cc(N2CCCC2CO)ncn1` (centres undefined), 27.4%.
With `NC(=O)NC1CCN(Cc2ccc(Br)c(F)c2)CC1` the figure was 1.45%.
With `CO[C@@H]1CCN(Cc2c(C)noc2C)[C@@H]2CN(Cc3cccnc3)C[C@@H]21` the figure was 22.6%; with `CCC(C)NC(=O)c1nn(C)c(NC(=O)c2ccccc2OC)c1F` (centres undefined), 19.3%.
In the case of `O=C1COC2(CCN(Cc3cccs3)CC2)CN1c1cncnc1`, the INHIBITION came out at 67%.
With `Cc1ccc(CN2CCC3(CC2)CCN(Cc2ccoc2)CC3)cc1` the figure was -34.6%; with `Cc1nnc([C@]23COC[C@H]2CN(S(=O)(=O)c2cccnc2)C3)o1`, -2.26%.
As for `CN(Cc1nccn1C)c1ccc(-c2nccn2C)nn1`, the INHIBITION was -84.1%.
Turning to `COc1cccc(Cn2ncnc2COC(C)C)c1`, the INHIBITION is listed as -16.1%.
Consider `CC(NC(=O)N1CCS(=O)(=O)CC1)c1c(F)cccc1Cl` (centres undefined), for which the INHIBITION is on record as -5.275%.
With `O=C1[C@H]2CN(c3cnccn3)C[C@H]2CN1CC1CC1` the figure was 51.2%.
With `CCN1CCN(c2ccc(CNC(=O)c3ccc(Cl)o3)cn2)CC1` the figure was 57.2%.
With `CN1CCC(c2cccc(Cc3ccc(C(F)(F)F)cc3)n2)CC1` the figure was 85.7%; with `COc1cc(C)sc1C(=O)NCCNc1ccccc1`, 43.1%.
Regarding `Cc1cnn(CC2CN(c3ncnc4c3CCC4)CCO2)c1` (centres undefined), the INHIBITION stood at 63%.
With `O=C1Nc2ccccc2C12CCN(c1nccs1)CC2` the figure was -15.9%; with `CN1CCN(Cc2cn3c(n2)CN(Cc2ccccn2)CC3)CC1`, 24.9%; with `CCS(=O)(=O)N1C[C@@H]2CN(Cc3ccco3)CCO[C@@H]2C1`, -39.2%.
In the case of `Cc1nn(C)c(Oc2cccc(F)c2)c1NC(=O)C1CCCO1` (centres undefined), the INHIBITION worked out at 29.8%.
With `CNCC(=O)Nc1cccc(-c2cnc(NCCO)nc2)c1` the figure was 23.4%.
With `COc1cc(NCC(c2ccccn2)N(C)C)ncn1` (centres undefined) the figure was 53.6%.
With `Cc1ccnc(NCCSc2nccn2C)n1` the figure was 65.6%; with `O=C(COCc1ccccc1Cl)N1CCCC(n2ccnc2)C1` (centres undefined), 17.5%; with `Cc1cccc(CN2C[C@@H]3CN(C(=O)c4ccsc4)C[C@@H]3C2=O)n1`, 23.6%.
For the compound `CCCN(C(=O)c1cnc(C)cn1)c1nc2c(s1)CCc1c-2cnn1C`, the INHIBITION was determined as 44.8%.
For the compound `Cc1cnc(NCC(C)(C)N2CCCCC2)nc1`, the INHIBITION is listed as 23.3%.
With `CC(C)(C)Cc1noc2ncc(C(=O)N3CCC3)cc12` the figure was 29%; with `COc1ccc(CN2CCO[C@H]3CN(C4CCCC4)CC[C@H]3C2=O)cc1`, 27.7%; with `Cc1ccn(-c2ccc(N3CCCN(Cc4ccccc4)CC3)nn2)n1`, 6.39%.
With `COCCN1CC[C@H]2CN(c3cc(OC)ncn3)C[C@@H]2C1=O` the figure was 54.1%; with `CCNc1cc2c(nn1)CCN(C(=O)CC1CCCCC1)C2`, 30.2%; with `O=C(Nc1cccnc1)[C@H]1C[C@@H]2CCN(c3nncs3)C[C@H]2O1`, -13.2%.
With `c1cnc(N2CCC(OCCN3CCCCC3)C2)nc1` (centres undefined) the figure was 40.6%.
For the compound `O=C1[C@H]2CN(Cc3ccoc3)C[C@H]2CN1Cc1ccncc1`, the INHIBITION worked out at 45.1%.
With `CCOC(CC)C(=O)NCCC(=O)N1CCN(c2ccccn2)CC1` (centres undefined) the figure was -36.3%; with `COCCN1C(=O)[C@]2(CC[C@@H]3CN(C(=O)NC4CCCC4)C[C@@H]32)N=C1C`, 20.2%; with `COc1ccc(CNC(=O)Nc2cccnc2N2CCCC2)cc1OC`, 31.2%.
With `N#Cc1ccc(CNC(=O)NC2CCN(c3ncccn3)CC2)cc1` the figure was 23.3%; with `O=C(O)C1CCCN(C(=O)CCn2ccc3c(Br)cccc32)C1` (centres undefined), 34.2%; with `CN(C)c1ncccc1CNS(=O)(=O)c1c(F)cccc1F`, 11.6%.
With `CCN1CCN(c2nc(O)cc(Cc3ccccc3F)n2)CC1` the figure was 10.9%; with `CN(C)c1cc2c(nn1)CCN(C(=O)C1Cc3ccccc3O1)C2` (centres undefined), 56.4%; with `CCn1cc(NC(=O)C2CCN(Cc3nc(C)c(C)o3)CC2)cn1`, 8.31%.
Take `Cc1ocnc1CNC(=O)Nc1ccc(N2CCOC(C)C2)cc1` (centres undefined): the INHIBITION worked out at 25.8%.
Turning to `CCN(C)S(=O)(=O)N[C@H]1CN(c2ccc(F)cn2)C[C@@H]1C(C)C`, the INHIBITION is 64.5%.
Turning to `COCc1nc2cc(NCc3ccc(CO)o3)ccc2o1`, the INHIBITION is 90.2%.
With `COc1cc(C(=O)NS(=O)(=O)c2cncc(Br)c2)cc(Cl)c1OC` the figure was 5.23%; with `CCc1[nH]c2ccc(CNC(=O)Cc3c(C)nc(N)nc3C)cc2c1C`, 43.9%.
With `C[C@@H]1CN(C2(C(=O)N3CCCCCC3)Cc3ccccc3C2)C[C@H](C)O1` the figure was -0.182%; with `CC(C)(C)NC(=O)CN1CCCNCC1`, 74.9%; with `O=C1NC2(CCN(C(=O)N3CCOCC3)CC2)CC1c1cccnc1` (centres undefined), 9.34%.
With `COCC(=O)N1CCCC(c2noc3nc(C)cc(C(F)(F)F)c23)C1` (centres undefined) the figure was 24.4%.
For the compound `CC(Sc1nnnn1C1CCOCC1)C(F)(F)F` (centres undefined), the INHIBITION is recorded as 52.8%.
Consider `CN(C)C(=O)C1CCCN1CCCNC(=O)c1cccc2[nH]ncc12` (centres undefined), for which the INHIBITION is on record as 23.2%.
